# Most compounds without a hit are left out; they make up all but 11% or so of the library.
# PNC assembly inh = High Content Assay for Compounds that inhibit the Assembly of the Perinucleolar Compartment | 140,000 tested, 3.1% active | activity change (PNC), negative = inhibition, % at 10 µM | PC3M PTB-GFP, PNC prevalence imaging, 16 h; stronger effect = lower value;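 active = readout at or below -70, meaning at least 70% loss of cells showing the perinucleolar compartment, a nuclear body marking cancer cells; inconclusive = readout between -30 and a set limit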;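 also: plate controls were DMSO wells for no effect and camptothecin positive control wells for full effect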
#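 Read-out is percentage of cells bearing a perinucleolar compartment, from automated 20x imaging of fixed, Hoechst-stained PC3M PTB-GFP cells. Cells were seeded 4 h, then exposed 16 h to compound (23 nl of library stock) in duplicate plates.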
# ALDH1A1 inh = qHTS Assay for Inhibitors of Aldehyde Dehydrogenase 1 (ALDH1A1). AID 1030, 2008. Potency, µM (series often up to 75.3 µM), for the others: top-dose activity, negative = inhibition, most hits filed as inhibitors. Purified ALDH1A1, NADH fluorescence, propionaldehyde substrate. 220,000 tested, 7.3% active. Aldehyde dehydrogenase 1A1 (Homo sapiens), P00352;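 also: potency is read from the fitted curve at half-maximal effect; plate controls were no enzyme wells and a reference inhibitor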
# NPSR antag = qHTS Assay for Antagonists of the Neuropeptide S Receptor: cAMP Signal Transduction. Potency, µM (titrated, usually from 38.3 µM), for inactives: at the top dose activity change, negative = inhibition, hits mostly inhibitors. CHO-NPSR cells, cAMP TR-FRET, antagonist mode. Q6W5P4. 220,000 tested, 1% active; active = well fitted curve in the direction sought with a large enough effect; inconclusive = small, poorly fitted or top-dose-only effect, or another doubt; inactive = no such curve, though single readings can be large; an effect the other way counts as inactive or inconclusive; also: potency is read from the fitted curve at half-maximal effect; nearly all actives have a fitted effect of over 50% in size
# Target sequence (Q6W5P4 whole entry, looked up): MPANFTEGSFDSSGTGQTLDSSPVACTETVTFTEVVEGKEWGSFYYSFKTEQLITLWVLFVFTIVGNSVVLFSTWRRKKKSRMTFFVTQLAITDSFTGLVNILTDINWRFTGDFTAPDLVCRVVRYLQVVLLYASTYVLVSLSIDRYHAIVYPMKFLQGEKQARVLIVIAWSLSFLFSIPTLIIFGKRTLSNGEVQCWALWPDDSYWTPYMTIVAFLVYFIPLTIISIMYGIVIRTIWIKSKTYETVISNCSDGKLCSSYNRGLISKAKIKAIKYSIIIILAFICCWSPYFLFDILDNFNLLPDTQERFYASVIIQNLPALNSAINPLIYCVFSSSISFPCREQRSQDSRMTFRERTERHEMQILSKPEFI
# HPGD block = qHTS Assay for Inhibitors of HPGD (15-Hydroxyprostaglandin Dehydrogenase) | 15-hydroxyprostaglandin dehydrogenase [NAD(+)] (Homo sapiens), P15428 | purified HPGD, NADH fluorescence kinetic, PGE2 substrate | Potency, µM, without a hit: at the top dose activity change, negative = inhibition, usual class: inhibitors | 150,000 tested, 4.3% active | AID 894, 2007; also: potency is read from the fitted curve at half-maximal effect
#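 20 nM HPGD preincubated 15 min at room temperature with compound in 50 mM Tris-HCl pH 8, 0.01% Tween 20. Started with 1 mM NAD+ and 30 uM prostaglandin E2; NADH fluorescence (360/450 nm) read 5 times over 30-s intervals, last minus first.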
# IMPase Li cell = qHTS Assay for Identifying the Cell-Membrane Permeable IMPase Inhibitors: Potentiation with Lithium | 210,000 tested, 0.35% active | Potency, µM (doses to about 59.4 µM), for the others: top-dose activity, negative = IMPase inhibition, most hits filed as inhibitors | CHO-M1 cells, IP1 TR-FRET (IP-One), carbachol + lithium | AID 1457, 2008; active = well fitted curve in the direction sought with a large enough effect; inconclusive = small, poorly fitted or top-dose-only effect, or another doubt; inactive = no such curve, though single readings can be large; an effect the other way counts as inactive or inconclusive;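 also: IP1 builds up when IMPase is blocked and the TR-FRET signal falls; potency is read from the fitted curve at half-maximal effect; plate controls were basal vehicle for no effect and high inhibitor control for full effect; nearly all actives have a fitted effect of over 50% in size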
#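 Test compounds were applied to CHO-M1 cells previously cultured for 16–30 h at 2000 per well. A small lithium amount accompanied them; after 30 min at 37C, IP1 was quantified by TR-FRET.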
# IMPase inh = qHTS Assay for Identifying the Cell-Membrane Permeable IMPase Inhibitors. Inositol monophosphatase 1 (Rattus norvegicus), P97697. CHO-M1 cells, IP1 accumulation, HTRF TR-FRET ratio. inhibition (IP1 accumulation), % at 46.1 µM. 120,000 tested, under 10 active; active = well fitted curve in the direction sought with a large enough effect in the signal ratio, not every such curve was filed as active; inconclusive = small, poorly fitted or top-dose-only effect, or a change in a side signal; inactive = no such curve, though single readings can be large or run the other way; the % refers to the signal ratio;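 also: cells stimulated with carbachol in lithium chloride buffer; plate controls were DMSO basal wells for no effect and reference inhibitor wells for full effect; higher means more IMPase inhibition seen as more IP1 and lower FRET ratio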
# Target sequence (P97697 whole entry, looked up): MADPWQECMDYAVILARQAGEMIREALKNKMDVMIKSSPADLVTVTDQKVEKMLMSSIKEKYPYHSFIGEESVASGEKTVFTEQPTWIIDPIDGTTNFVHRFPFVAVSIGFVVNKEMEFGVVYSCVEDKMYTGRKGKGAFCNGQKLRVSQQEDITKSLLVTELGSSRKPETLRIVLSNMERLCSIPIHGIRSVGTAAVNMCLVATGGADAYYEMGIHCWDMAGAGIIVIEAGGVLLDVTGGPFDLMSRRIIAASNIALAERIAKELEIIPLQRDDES
#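 In this qHTS, compounds (final up to 46 uM) act on CHO-M1 cells that are then activated through the M1 receptor with carbachol, in pH 7.4 buffer containing 50 mM LiCl, for 30 min. IP1 accumulation is quantified by the IP-One immunoassay.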
# * hit, by the source's call; ? = inconclusive; . = no result shown; [ ] = another dose, or the depositor's remark. Unless noted, calls follow the shape of the dose curve; as a rule, active = well fitted inhibition curve with a large enough effect (not every such curve was filed as active); inconclusive = small, poorly fitted or top-dose-only effect, or another doubt; inactive = no such curve, though single readings can be large or run the other way. Unless noted, % is scaled to controls: 0 for no effect and ±100 for the full control effect.
SMILES,PNC assembly inh,ALDH1A1 inh,NPSR antag,HPGD block,IMPase Li cell,IMPase inh
Cc1cc(/C=C2/NC(=O)NC2=O)c(C)n1-c1sc2c(c1C#N)CCCC2,?,13µM*,-17%[46.1 µM],18µM*,61%[38.3 µM],17
O=C(NCCc1ccccc1)C1CCN(C(=O)c2sccc2-n2cccc2)CC1,?,4µM*,-9%[46.1 µM],-8%,19%[38.3 µM],0
O=C(CNC(=S)N(Cc1ccc(F)cc1)C1CCCCC1)NC1CC1,33,?,-19%[46.1 µM],1%,34%[38.3 µM],5
O=C(COC(=O)c1ccncc1)Nc1cc(Cl)ccc1Cl,1,13%,-8%[46.1 µM],-1%,18%[38.3 µM],-2
Cc1ccc(NC(=O)CCN2CCN(C/C=C/c3ccccc3)CC2)cc1C,0,14µM*,-1%[46.1 µM],-13%,7%[38.3 µM],6
N=c1ccn2c(n1)O[C@@H]1[C@@H](O)[C@H](CO)O[C@H]12,.,.,.,.,.,0
O=C(Nc1ccc2c(c1)OCO2)C1CC(=O)N(CCc2ccccc2)C1 (stereo not drawn),.,4%,3%,.,4%,.
CCN(CC(=O)N1CCN(C)CC1)S(=O)(=O)c1ccc(Cl)cc1,-107*,9%,1%[46.1 µM],-8%,8%[38.3 µM],3
Cc1ccc(OCCCC(=O)Nc2ccc3c(c2)OCO3)cc1,25,?,-16%[46.1 µM],-6%,7%[38.3 µM],3
O=C(Nc1cccc(S(=O)(=O)N2CCCCCC2)c1)c1cc(=O)c2ccccc2o1,.,11µM*,-42%,.,21%,.
O=C(c1cc(-c2ccccc2)on1)N1CCc2ccccc2C1,.,5%,-3%,.,8%,.
C(=N\N(c1ccccc1)c1ccccc1)/c1ccc2c(c1)OCO2,-26,-5%,-20%[46.1 µM],-21%,18%[38.3 µM],5
Cc1n[nH]c(C)c1C(=O)CC1(O)C(=O)N(CCc2ccccc2)c2ccc(Br)cc21 (stereo not drawn),20,?,-23%[46.1 µM],-11%,5%[38.3 µM],6
Cc1cc(N(C)C)c(C#N)c(NCc2ccccc2)n1,27,2%,0%[46.1 µM],-25%,0%[38.3 µM],11
O=C1C=C(Nc2ccc(Cl)cc2)CC(c2ccc(Cl)cc2)C1 (stereo not drawn),4,-7%,?,32µM*,21%[38.3 µM],11
O=C(N/N=C/c1c(Nc2cccc(C(F)(F)F)c2)nc2ccccn2c1=O)c1ccccc1[N+](=O)[O-],-113*,8%,-25%,-15%,-3%,9
Cc1cccc(Oc2ccccc2NC(=O)c2cnccn2)c1,21,11µM*,-19%[46.1 µM],-17%,25%[38.3 µM],-1
Cc1cc(C)n2nc(C(=O)Nc3ccc(S(=O)(=O)N4CCCCC4)cc3)nc2n1,-8,?,-5%[46.1 µM],?,24%[38.3 µM],1
COc1ccc(CN=C2NN=C(c3cccc(OC)c3)CS2)cc1,.,8.9µM*,-7%,.,-2%,.
O=C(O)Cn1cccc1C(=O)c1ccccc1,?,14µM*,-19%[46.1 µM],-23%,-16%[38.3 µM],6
O=C(c1ccc([N+](=O)[O-])cc1)N1CCCC1,.,.,-15%,.,.,.
COC(=O)c1ccc(NC(=O)c2ccccc2NS(C)(=O)=O)cc1,-104*,-2%,-4%[46.1 µM],-12%,2%[38.3 µM],15
Cc1ccccc1CNS(=O)(=O)c1ccccc1[N+](=O)[O-],.,?,-8%,.,0%,.
CC(C)c1ccc(-c2c(C#N)c(N)nc(SCC(=O)N3CCCCC3)c2C#N)cc1,48,?,10µM*,?,?,1
COCc1cc(C)nc(SCC(=O)c2ccc(O)c(O)c2)c1C#N,33,-13%,-20%[46.1 µM],16µM*,57%[38.3 µM],2[1.84 µM]
SMILES,PNC assembly inh,ALDH1A1 inh,NPSR antag,HPGD block,IMPase Li cell,IMPase inh
CN(C)C(CNC(=O)c1ccc2c(=O)n(-c3ccccc3F)c(=S)[nH]c2c1)Cc1ccccc1 (stereo not drawn),.,13µM*,-25%,.,3%,.
CCn1c(SCc2nc3sc(C(=O)O)c(C)c3c(=O)[nH]2)nnc1-c1ccc(Cl)cc1,.,14µM*,9%,.,4%,.
S=C(NCc1ccco1)Nc1cccc(Cl)c1Cl,.,.,0%,.,.,.
COC(=O)NNC(=S)Nc1cc(OC)ccc1OC,17,25µM*,-5%[46.1 µM],?,-15%[38.3 µM],-3
COc1ccc(C2C(C#N)=C(N)Oc3cc(C)n(Cc4ccco4)c(=O)c32)cc1 (stereo not drawn),25,?,-5%[46.1 µM],3%,1%[38.3 µM],1
CC(=O)Nc1cccc(S(=O)(=O)N2CCCCCC2)c1,?,2%,-1%[46.1 µM],-1%,2%,22
COC(=O)COc1ccc(S(=O)(=O)Nc2ccc(C(N)=O)cc2)cc1Cl,-92*,-3%,-4%[46.1 µM],-3%,0%[38.3 µM],2
COCCN=C1Sc2nc3ccc(C)cc3cc2CN1Cc1cccs1,.,-14%,54%,.,13%,.
CCn1nnnc1NCc1ccc(N2CCCC2)cc1,21,35µM*,-22%[46.1 µM],-13%,49%[38.3 µM],20
N#Cc1cc2c(nc1SCc1ccccc1)CCCCC2,-1,8%,?,-8%,20%[38.3 µM],12
Cc1ccc(C(NC(=O)c2ccccc2)C(Cl)Cl)cc1 (stereo not drawn),?,?,-21%,0%,2%,.
Cc1c(C#N)c2ncnc(-c3ccccc3)c2n1-c1ccccc1,?,?,-7%[46.1 µM],-13%,8%[38.3 µM],-6
Cc1cccc(-c2nc(CS(=O)CC(=O)N3CCc4ccccc4C3)c(C)o2)c1 (stereo not drawn),-106*,?,-6%[46.1 µM],?,1%[38.3 µM],-2
CCOC(=O)c1nc(N2CCN(C(=O)OCC)CC2)c2c3c(sc2n1)CCCC3,-24,?,?,?,2%[38.3 µM],?
Oc1c(Cl)cccc1C=Nc1cc(C(F)(F)F)ccc1N1CCCC1,6,2%,-3%[46.1 µM],16µM*,1%[38.3 µM],-1
COC(=O)C1=C(C)N(CCc2ccc(OC)cc2)C(=O)C1,-27,10µM*,-17%[46.1 µM],-30%,16%[38.3 µM],13
Cc1cccc(NC(=O)C2CC(=O)n3cnnc3S2)c1 (stereo not drawn),12,0.71µM*,-3%[46.1 µM],10µM*,17%[38.3 µM],2
O=C(O)c1ccc(NS(=O)(=O)c2ccc3nnn(O)c3c2)cc1,-107*,-7%,-9%[46.1 µM],-18%,32%[38.3 µM],3
Cc1cc(OCC(=O)N(C)C)c2c(-c3ccccc3)cc(=O)oc2c1,-7,?,-25%[46.1 µM],-18%,4%[38.3 µM],3
CCN(CC)S(=O)(=O)c1ccc(-c2nnco2)cc1,-100*,-2%,-6%[46.1 µM],-10%,2%,-3

# Assay outcomes (PubChem)
